# From article PMC8384837, “Expanding the binding specificity for RNA recognition by a PUF domain”
# Changes are numbered by the printed parent chain.
# Columns and labels:
# Test in all cases: yeast three-hybrid, YBZ-1, SC-Leu-His + 0.5 mM 3-AT, 4 days
# Conditions in all cases: tags: N-Gal4 AD-HA kept; label: inside an RPR1-promoter hybrid RNA with tandem MS2 sites; ssRNA
# PUM1 PUF domain R8-KQR = PUM1 PUF domain R8-KQR (Homo sapiens, UniProt Q14671 828-1176, N1122K;Y1123Q;Q1126R)
# Method in brief: (§1)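 Pumilio-1 PUF domain libraries, randomized at the three base-contacting residues of each repeat, were co-expressed with matching RNA elements from a centromeric plasmid in strain YBZ-1, which carries a LexA–MS2 coat fusion and a HIS3 reporter. Transformants grew for four days on SC-Leu (input) or on SC-Leu-His + 0.5 mM 3-AT (selection), and the repeat regions were PCR-amplified and Illumina-sequenced. The interaction score is the log change in variant frequency from input to selection. That logarithm is base 2, with a pseudocount of 1 where a variant was absent.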
# PUM1 PUF domain R7-KRT = PUM1 PUF domain R7-KRT (Homo sapiens, UniProt Q14671 828-1176, S1079K;N1080R;E1083T)
# Method in brief: as §1
# PUM1 PUF domain R5-QRS = PUM1 PUF domain R5-QRS (Homo sapiens, UniProt Q14671 828-1176, C1007Q;Q1011S)
# Method in brief: as §1
# PUM1 PUF domain R1-SWK = PUM1 PUF domain R1-SWK (Homo sapiens, UniProt Q14671 828-1176, R864W;Q867K)
# Method in brief: as §1
# PUM1 PUF domain R1-KQN = PUM1 PUF domain R1-KQN (Homo sapiens, UniProt Q14671 828-1176, S863K;R864Q;Q867N)
# Method in brief: as §1
# PUM1 PUF domain R4-SRW = PUM1 PUF domain R4-SRW (Homo sapiens, UniProt Q14671 828-1176, N971S;H972R;Q975W)
# Method in brief: as §1
# PUM1 PUF domain R4-LGM = PUM1 PUF domain R4-LGM (Homo sapiens, UniProt Q14671 828-1176, N971L;H972G;Q975M)
# Method in brief: as §1
# PUM1 PUF domain R6-WHG = target: T1, PUM1 PUF domain R6-WHG (Homo sapiens, UniProt Q14671 828-1176, N1043W;Y1044H;Q1047G)
# T1 sequence: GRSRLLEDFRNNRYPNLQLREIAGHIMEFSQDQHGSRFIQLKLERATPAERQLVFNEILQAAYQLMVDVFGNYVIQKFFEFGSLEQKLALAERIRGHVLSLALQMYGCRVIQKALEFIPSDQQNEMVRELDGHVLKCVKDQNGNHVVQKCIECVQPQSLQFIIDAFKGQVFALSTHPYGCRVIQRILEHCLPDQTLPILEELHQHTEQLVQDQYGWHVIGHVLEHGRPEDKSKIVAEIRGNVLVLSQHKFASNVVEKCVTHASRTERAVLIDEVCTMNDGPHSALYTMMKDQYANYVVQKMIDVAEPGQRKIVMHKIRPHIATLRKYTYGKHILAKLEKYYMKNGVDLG
# Method in brief: as §1
# PUM1 PUF domain R6-RHQ = target: T2, PUM1 PUF domain R6-RHQ (Homo sapiens, UniProt Q14671 828-1176, N1043R;Y1044H)
# T2 sequence: T1 sequence with W216R, G220Q
# Method in brief: as §1
# PUM1 PUF domain R3-APV = PUM1 PUF domain R3-APV (Homo sapiens, UniProt Q14671 828-1176, C935A;R936P;Q939V)
# Method in brief: as §1
sequence,measurement,setting,value
GGCUAGAACUAGUGGAUCCCCCGGCGCCCGGCGGCUCGAGCCCGGGUAAGCGUAAAUAGUCUGCAUGCCGCCGGGCGCCAUGCCUGCAGGUCGACUCUAGAAAACAUG,binding signal,PUM1 PUF domain R8-KQR,2.27 log2 enrichment (interaction score)
GGCUAGAACUAGUGGAUCCCCCGGCGCCCGGCGGCUCGAGCCCGGGUAAGUUUAAAUAGUCUGCAUGCCGCCGGGCGCCAUGCCUGCAGGUCGACUCUAGAAAACAUG,binding signal,PUM1 PUF domain R7-KRT,4.19 log2 enrichment (interaction score)
GGCUAGAACUAGUGGAUCCCCCGGCGCCCGGCGGCUCGAGCCCGGGUAAGUGUGAAUAGUCUGCAUGCCGCCGGGCGCCAUGCCUGCAGGUCGACUCUAGAAAACAUG,binding signal,PUM1 PUF domain R5-QRS,3.7 log2 enrichment (interaction score)
GGCUAGAACUAGUGGAUCCCCCGGCGCCCGGCGGCUCGAGCCCGGGUAAGUGUAAAUCGUCUGCAUGCCGCCGGGCGCCAUGCCUGCAGGUCGACUCUAGAAAACAUG,binding signal,PUM1 PUF domain R1-SWK,2.68 log2 enrichment (interaction score)
GGCUAGAACUAGUGGAUCCCCCGGCGCCCGGCGGCUCGAGCCCGGGUAAGUCUAAAUAGUCUGCAUGCCGCCGGGCGCCAUGCCUGCAGGUCGACUCUAGAAAACAUG,binding signal,PUM1 PUF domain R7-KRT,4.64 log2 enrichment (interaction score)
GGCUAGAACUAGUGGAUCCCCCGGCGCCCGGCGGCUCGAGCCCGGGUAAGUGUAAAUGGUCUGCAUGCCGCCGGGCGCCAUGCCUGCAGGUCGACUCUAGAAAACAUG,binding signal,PUM1 PUF domain R1-KQN,2.83 log2 enrichment (interaction score)
GGCUAGAACUAGUGGAUCCCCCGGCGCCCGGCGGCUCGAGCCCGGGUAAGUGUAUAUAGUCUGCAUGCCGCCGGGCGCCAUGCCUGCAGGUCGACUCUAGAAAACAUG,binding signal,PUM1 PUF domain R4-SRW,0.88 log2 enrichment (interaction score)
GGCUAGAACUAGUGGAUCCCCCGGCGCCCGGCGGCUCGAGCCCGGGUAAGUGUAAAUAGUCUGCAUGCCGCCGGGCGCCAUGCCUGCAGGUCGACUCUAGAAAACAUG,binding signal,PUM1 PUF domain R4-SRW,3.2 log2 enrichment (interaction score)
same,binding signal,PUM1 PUF domain R5-QRS,1.57 log2 enrichment (interaction score)
same,binding signal,PUM1 PUF domain R4-LGM,3.11 log2 enrichment (interaction score)
same,binding signal,PUM1 PUF domain R6-WHG,3.76 log2 enrichment (interaction score)
same,binding signal,PUM1 PUF domain R6-RHQ,5.04 log2 enrichment (interaction score)
same,binding signal,PUM1 PUF domain R3-APV,3.39 log2 enrichment (interaction score)
GGCUAGAACUAGUGGAUCCCCCGGCGCCCGGCGGCUCGAGCCCGGGUAAGUGUAAUUAGUCUGCAUGCCGCCGGGCGCCAUGCCUGCAGGUCGACUCUAGAAAACAUG,binding signal,PUM1 PUF domain R3-APV,1.79 log2 enrichment (interaction score)
